In PubChem BioAssay AID1903 (Southern Research Specialized Biocontainment Screening …, 2009):
Out of some 310,000 compounds screened, about 1,200 (0.39%) were called active. The rule behind the calls is not given here. Not all results are given here. Results with a measured potency or affinity are listed apart.

target: Large T antigen (Simian virus 40) (UniProt P03070); assay: SV40 large T antigen inhibitors, biochemical (AID 1903); details: SV40 large T antigen ATPase/helicase inhibition assay; at 20 µM; active compounds read high
Sequence (P03070 whole entry, looked up): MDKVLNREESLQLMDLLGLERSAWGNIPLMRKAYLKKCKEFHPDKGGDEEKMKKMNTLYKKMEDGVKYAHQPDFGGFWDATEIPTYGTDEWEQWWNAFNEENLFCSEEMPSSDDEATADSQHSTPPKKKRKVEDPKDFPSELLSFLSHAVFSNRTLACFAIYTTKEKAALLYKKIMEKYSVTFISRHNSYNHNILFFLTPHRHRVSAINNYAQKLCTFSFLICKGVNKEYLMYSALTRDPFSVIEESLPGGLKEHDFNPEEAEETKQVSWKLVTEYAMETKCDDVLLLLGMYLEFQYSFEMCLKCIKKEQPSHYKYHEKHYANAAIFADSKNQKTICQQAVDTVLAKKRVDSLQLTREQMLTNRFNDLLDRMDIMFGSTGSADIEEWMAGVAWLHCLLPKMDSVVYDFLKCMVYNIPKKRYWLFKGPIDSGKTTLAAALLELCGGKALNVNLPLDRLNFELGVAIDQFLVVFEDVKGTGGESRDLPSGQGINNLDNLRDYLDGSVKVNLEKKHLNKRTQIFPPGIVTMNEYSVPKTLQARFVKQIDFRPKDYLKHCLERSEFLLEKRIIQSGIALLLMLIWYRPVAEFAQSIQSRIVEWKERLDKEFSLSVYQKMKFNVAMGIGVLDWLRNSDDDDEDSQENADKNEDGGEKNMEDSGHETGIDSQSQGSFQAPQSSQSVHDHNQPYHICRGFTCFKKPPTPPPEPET

inhibition, inactive:
O=S(=O)(Nc1cccc(-c2ccc(N3CCCCCC3)nn2)c1)c1ccc(C(F)(F)F)cc1 2.18%
C#CCOCCOCCOCCNc1nc(N2CCN(C(=O)Cn3cc(CCCCN)nn3)CC2)nc(N2CCN(C(=O)[C@H](C(C)C)n3cc(CCO)nn3)CC2)n1 9.84%
CC1=C(C(=O)NCc2ccccc2)C(c2cccnc2)n2ncnc2N1 (configuration not stated) 0.75%
Cc1cc(=O)[nH]c(SCc2ccccc2)n1 -3.07%
CCN(c1ccccc1)S(=O)(=O)c1ccc2ccccc2c1 1.9%
COc1cccc(OC)c1C(=O)Nc1ccc([N+](=O)[O-])cn1 8.19%
CC(=O)c1ccc2c(c1)C1C=CCC1C(c1ccncc1)N2 (configuration not stated) 7.95%
O=C(OC1CCCCC1)c1ccc2c(c1)C1C=CCC1C(C(=O)O)N2 (configuration not stated) 33.8%
COc1ccc(N2CCN(C(=O)c3ccc(SC)cc3OC)CC2)cc1 18.7%
COc1cc(Cl)ccc1NC(=O)COc1ccccc1C(=O)NN 6.94%
COc1cc(SC)ccc1C(=O)N1CCN(Cc2ccc3c(c2)OCO3)CC1 18.1%
COc1cc(SC)ccc1C(=O)N1CCN(c2ccccc2OC)CC1 2.01%
COc1cc(SC)ccc1C(=O)N1CCN(c2ccccc2)CC1 2.66%
COc1ccccc1NC(=O)COC(=O)c1ccccc1C(=O)N1CCN(c2ccccc2)CC1 6.53%
Cc1ncc([N+](=O)[O-])n1Cc1ccc(Br)cc1 7.03%
CCc1cccc(C)c1NC(=O)CN(C)Cc1ccc(Br)cc1 9.47%
O=C(NCc1ccco1)C1CC(c2ccc(F)cc2)=NO1 (configuration not stated) 6.38%
COC(=O)/C(C#N)=C\c1c(OC)[nH]c2ccccc12 8.82%
N#C/C(=C\c1c[nH]c2ccccc12)C(N)=O 5.89%
O=C(CN(c1ccccc1F)S(=O)(=O)c1ccccc1)Nc1ccccc1C(=O)N1CCOCC1 11.3%
Cc1cccc(NC(=O)c2ccc(N3CCOCC3)c([N+](=O)[O-])c2)n1 -1.72%
O=C(CNC(=O)c1cccc(F)c1)N/N=C/c1cccnc1 20.9%
C=C(C)CSc1nc2c(cc1C#N)CCC2 7.26%
CCn1c(COc2ccc(C)cc2)nc2ccccc21 3.75%
Cc1ccc(-c2nc(N)s[n+]2-c2ccccc2)cc1 13.6%
Cc1ccc(-c2nc3ccccc3nc2-c2ccccc2)cc1 0.76%
O=C1C(Cl)=C(N2CCCCC2)C(=O)N1Cc1ccccc1 0.56%
Cc1ccc(C(=O)N/C(=C\c2sccc2C)C(=O)NCc2ccco2)cc1 7.34%
COc1ccc(-c2ccc(/C=C3\C(=O)N(c4ccccc4)N=C3c3ccccc3)o2)c([N+](=O)[O-])c1 2.08%
O=C1/C(=C\c2ccc(-c3ccccc3[N+](=O)[O-])o2)C(c2ccccc2)=NN1c1ccccc1 -3.41%
CC1=NOC(=O)/C1=C\c1ccc(-c2ccc(Cl)cc2Cl)o1 16.7%
O=C(O)/C(=C\c1ccc(-c2ccccc2[N+](=O)[O-])o1)c1ccccc1 10.1%
Cc1ccc(C2=NOC(=O)/C2=C\c2ccccc2)cc1 59.5%
Cc1ccc(/C=C2\C(=O)ON=C2c2ccccc2)o1 -2.84%
O=C1COc2ccc(C(=O)COC(=O)c3sc4ccccc4c3Cl)cc2N1 7.71%
CCOc1ccc(CN(C)CC(=O)Nc2ccc(N3CCOCC3)cc2)cc1OC 6.36%
CC(NC(=O)c1ccccc1F)c1ccccc1 (configuration not stated) 3.89%
O=C(NCCNC1CCN(Cc2ccccc2)CC1)c1cccs1 5.49%
O=C1CCCC(=O)C1CS(=O)(=O)c1ccccc1 14.9%
CCOC(=O)N1CCC(=NNc2nc3ccccc3s2)CC1 8.66%
CC1(C)C(=O)Nc2ccccc2N1C(=O)COC(=O)c1ccc(Cl)c(S(=O)(=O)NCc2ccccc2)c1 6.69%
O=C(Nc1ccccc1F)c1ccccc1C(=O)Nc1ccccc1F 14.6%
CCCCn1c(N)c(N(CCC(C)C)C(=O)CC2CCCC2)c(=O)[nH]c1=O 19.1%
COc1ccc(CC(=O)NN2C(=O)c3ccccc3C2=O)cc1 10.8%
O=C1c2ccccc2C(=O)N1CCCc1c[nH]c2ccc(Cl)cc12 8.17%
N[C@@H](Cc1c[nH]c2ccc(O)cc12)C(=O)O 20.5%
O=C(O)Cc1c[nH]c2ccc(O)cc12 29.6%
O=C1c2ccccc2C(=O)N1CCc1c[nH]c2ccccc12 14.9%
COc1ccc2[nH]cc(CCNC(C)=O)c2c1 -0.22%
CC(=O)NCCc1c[nH]c2ccc(OCc3ccccc3)cc12 17%
COc1ccccc1CCN1CCCC(CN(C)C(=O)c2ccc3nc[nH]c3c2)C1 (configuration not stated) 6.91%
Cc1ccc(C)c(S(=O)(=O)N2CCCOC2CNC(=O)C(=O)NCCCn2ccnc2)c1 (configuration not stated) 7.3%
Cc1[nH][nH]c(=O)c1C=NCc1cccc(C(F)(F)F)c1 8.38%
CC(=N)c1c(O)c2ccccc2oc1=O 20.4%
O=C(Oc1cccc(Cl)c1)N1CCOCC1 7.93%
NS(=O)(=O)c1ccc(NC(=O)COC(=O)c2cccc(S(=O)(=O)N3CCCC3)c2)cc1 11.7%
Cc1c(NC(=O)c2cccc(-c3cc4ccccc4oc3=O)c2)cccc1-c1nc2ncccc2o1 -0.4%
CCCCNc1nnc(Cc2ccc(Cl)cc2)c(=O)[nH]1 9.41%
O=C(CCCn1cncn1)N1CCCC(Nc2ccc(F)cc2)C1 (configuration not stated) 5.07%
O=C(CSc1ccccc1)N1CCCC(Nc2ccccc2)C1 (configuration not stated) 7.87%
COc1ccc(NC2CCCN(C(=O)CCCn3cncn3)C2)cc1OC (configuration not stated) 33.9%
COc1ccc(NC2CCCN(C(=O)CCN3CCCO3)C2)cc1 (configuration not stated) 23%
COc1ccc(NC2CCCN(C(=O)CSc3ccncc3)C2)cc1 (configuration not stated) 31.4%
COc1ccc(NC2CCCN(C(=O)CCN3Cc4ccccc4C3=O)C2)cc1 (configuration not stated) 34.5%
COc1ccc(S(=O)(=O)Nc2cc(C(=O)NC3CCCCCC3)ccc2N2CCOCC2)cc1 3.07%
CCc1nn(CC(=O)NCCCN2CCCC2=O)c(=O)c2cc3sccc3n12 -4.15%
Cc1ccc(NS(=O)(=O)c2c(C)[nH]c(C)c2C(=O)N2CCCCC2)c(Cl)c1 -2.05%
CCOC(=O)c1ccc(NC(=O)C(=O)NCc2ccccn2)cc1 -2.35%
CC(C)(CC(=O)O)CC(=O)Nc1ccc2c(c1)ncn2CCc1ccccc1 5.95%
COc1ccc(/C=C2/SC(=O)NC2=O)cc1 12.9%
O=C1NC(=O)/C(=C\c2ccc(Cl)nc2)S1 8.29%
COc1ccc(/C=C2\SC(=O)N=C2N)cc1OC 8.84%
CC(C)(C)c1ccc(/C=C2\SC(=O)N=C2N)cc1 5.32%
Cc1c(N=C2NC(=O)/C(=C/c3cccc([N+](=O)[O-])c3)S2)c(=O)n(-c2ccccc2)n1C 4.3%
Cc1c(N=C2C(=O)Nc3ccccc32)c(=O)n(-c2ccccc2)n1C 1.2%
CCOc1cc(/C=C2\SC(N)=NC2=O)ccc1O 34.2%
NC1=NC(=O)S/C1=C\c1ccc(F)cc1 8.64%
CCN(CC)CCSc1nc(O)c(C(C)C)c(=O)[nH]1 14.1%
COC(=O)[C@@H](Cc1c[nH]c2ccccc12)NC(=O)c1cc(=O)[nH]c2ccccc12 2.68%
CCOc1cc(S(=O)(=O)NC2CCCC2)ccc1Cl 2.79%
O=C(NCc1cccs1)C(=O)c1c[nH]c2ccccc12 -25.6%
Cc1occc1-c1nnc(SCC(=O)N2CCOCC2)o1 1.14%
O=S(=O)(Nc1nc2c(s1)CCCC2)c1ccc(Br)cc1 -1.56%
COc1ccc(/C=C(\NC(=O)c2ccccc2)C(=O)OCC2CCCN3CCCCC23)cc1OC (configuration not stated) -3.64%
COc1ccc(/C=C/C(=O)OCC(=O)Nc2cc(S(=O)(=O)N(C)C)ccc2Cl)cc1 3.97%
COc1cccc(NC(=O)c2ccc(N3C(=O)C4CC=C(C)CC4C3=O)cc2)c1 (configuration not stated) 7.31%
Cc1cccc(S(=O)(=O)Nc2nc3ccccc3nc2Nc2ccc3c(c2)OCO3)c1 17.6%
Cc1nc2ccc(Br)cc2c2c1CC(CBr)O2 (configuration not stated) 10.6%
O=C(O)c1cccc(Nc2c3ccccc3nc3ccccc23)c1 -9.05%
Cc1ccc(O)c(Nc2c3ccccc3nc3ccccc23)c1 12.6%
CCCCNC(=O)OCCNC(=O)NC 7.67%
COc1ccc(N2CCN(C(=S)Nc3cc(C)ccc3C)CC2)cc1 3.41%
COc1ccc(NC(=S)NCC2CCN(c3ccc(OC)cc3)C2)cc1 (configuration not stated) 36.1%
COc1ccc(N2CCC(CNC(=S)Nc3cc(C)cc(C)c3)C2)cc1 (configuration not stated) 28.6%
COc1ccc(N2CCC(CNC(=S)Nc3cc(C)ccc3C)C2)cc1 (configuration not stated) 36.6%
COc1ccc(N2CCN(CC(=O)Nc3c(C)cc(C)cc3C)CC2)cc1 24%
COc1ccc(N2CCC(CNC(=S)Nc3cccc(C)c3)C2)cc1 (configuration not stated) 21.4%
